From PubChem BioAssay (Tox21) come the findings set out here.

In experiment [1] the target is Thyrotropin receptor (Homo sapiens) (UniProt P16473). The experiment can be described thus: qHTS assay to identify small molecule antagonists of the thyroid stimulating hormone receptor (TSHR) signaling pathway (AID 1259385; calls by dose curve; further: nearly all actives have a fitted effect of over 20% in size). The procedure, abridged:
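TSHR-HEK293 cells were plated and held 18 h at 37C/5% CO2, then given compound plus Ro20-1724 and stimulated with TSH at 1.5 ng/mL final. After 30 min at room temperature, cAMP was detected with cAMP-d2/anti-cAMP-cryptate (1 h) by fluorescence.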

Experiment [2] has as its target Progesterone receptor (Homo sapiens) (UniProt P06401). As to the kind of experiment: qHTS assay to identify small molecule agonists of the progesterone receptor (PR) signaling pathway (AID 1346784; calls by dose curve; further: nearly all actives have a fitted effect of over 30% in size; further: potency means the concentration at half of the fitted maximal effect). The procedure, abridged:
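Compounds were tested for PR agonism in HEK 293T cells bearing a beta-lactamase gene under UAS control. Treatment lasted 16 hr at 37C; signal came from fluorescence of a FRET substrate.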
(In general: Quantitative high-throughput screening tests each substance at several concentrations.)

For experiment [3] the target is unchanged. The experiment can be described thus: qHTS assay to identify small molecule antagonists of the progesterone receptor (PR) signaling pathway (AID 1346795; active means well fitted inhibition curve with a large enough effect in the signal ratio in the repeat runs, not every such curve was filed as active; the % refers to the signal ratio; further: potency means the concentration at half of the fitted maximal effect). The procedure, abridged: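 In HEK293T cells bearing the PR-UAS-bla reporter, compound effects on promegestone-driven (1 nM) beta-lactamase expression are assessed after 16 hr using a fluorescent FRET substrate incubated 2 hr at room temperature.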

Experiment [4] can be described thus: qHTS assay to identify small molecule antagonists of the progesterone receptor (PR) signaling pathway - cell viability counter screen (AID 1346798). Further: series mostly up to about 92 µM; nearly all actives have a fitted effect of over 50% in size. The procedure, abridged:
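Following a 4 hr attachment, PR-UAS-bla HEK293T cells in charcoal-stripped FBS medium were exposed to compounds with R5020 for 16 hr; CellTiter-Glo was added and luminescence read after 30 min at room temperature.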

Experiment [5] is described as follows: qHTS assay to identify small molecule agonists of the progesterone receptor (PR) signaling pathway - cell viability counter screen (AID 1346799; calls by dose curve; further: nearly all actives have a fitted effect of over 45% in size). The procedure, abridged: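 Here, 3,000 PR-UAS-bla HEK293T cells per well were treated with compounds for 16 hr after a 6 hr preincubation at 37C and 5% CO2; cell viability is the CellTiter-Glo luminescence signal.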

Experiment [6] in a line: qHTS assay to identify small molecule agonists of the TGF-beta/Smad signaling pathway - cell viability counter screen (AID 1346829). Further: top concentration of the series differs between compounds; nearly all actives have a fitted effect of over 45% in size. The procedure, abridged:
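Here the cytotoxicity of library compounds is measured in SBE-bla HEK 293T cells treated for 5 hr, using CellTiter-Glo added to wells already read for the beta-lactamase reporter.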

Experiment [7] is described as follows: qHTS assay to identify small molecule agonists of the TGF-beta/Smad signaling pathway (AID 1346859; active means well fitted activation curve with a large enough effect in the signal ratio in the repeat runs, not every such curve was filed as active; the % refers to the signal ratio; further: series mostly up to about 77 µM). The procedure, abridged: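 Each well held 4,000 SBE-bla HEK 293T cells incubated overnight before compound addition; 5 hr later the cleavable FRET substrate went on for 2 hr at room temperature, and fluorescence was read at two emissions.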
Experiment [8] has as its target Thyrotropin-releasing hormone receptor (Homo sapiens) (UniProt P34981). As to the kind of experiment: qHTS assay to identify small molecule antagonists of the thyrotropin-releasing hormone receptor (TRHR) signaling pathway (AID 1346877; active means well fitted inhibition curve with a large enough effect in the repeat runs, not every such curve was filed as active; further: series mostly up to about 51 µM). The method in brief:
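Antagonist mode: after a 5 min room-temperature compound exposure, cells were stimulated with 1 nM (final) TRH. Dye-loaded TRHR-HEK293 cells were used, and calcium-dependent fluorescence was followed for 3 min, with 15-point titrations run in triplicate.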

Experiment [9] can be described thus: qHTS assay to identify small molecule antagonists of the TGF-beta/Smad signaling pathway - cell viability counter screen (AID 1346824). Further: nearly all actives have a fitted effect of over 50% in size. The procedure, abridged: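 SBE-bla HEK 293T cells were plated overnight at 37 C, then given compounds in DMSO plus TGF-beta1 (added as 0.25 ng/mL solution) for 5 hr. After the bla read, CellTiter-Glo was added to the same wells and luminescence read after 30 min at room temperature.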

A short description of experiment [10]: qHTS assay to identify small molecule agonists of the estrogen receptor alpha (ER-alpha) signaling pathway in the presence of an antagonist - cell viability counter screen (AID 1259386). Further: series mostly up to about 92 µM; nearly all actives have a fitted effect of over 30% in size. The method in brief:
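Compounds tested at 15 concentrations for 22 h at 37C alongside 10.0nM (final) ICI-182,780 antagonist, in VM7Luc4E2 cells grown in phenol red-free, charcoal-stripped medium. Viability read by CellTiter-Fluor fluorescence after 1 h reagent incubation.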

Values without a mark were called inactive. Results filed as inconclusive are left out. Active and inactive are the calls of the source. Unless noted, the call rests on the fitted dose curve; in most records, active means well fitted curve in the direction sought with a large enough effect in the repeat runs; inconclusive means weak or mixed curves; inactive means no such curve, though single readings can be large; an effect the other way counts as inactive or inconclusive.

Thyrotropin receptor (Homo sapiens), sequence (P16473 whole entry, looked up): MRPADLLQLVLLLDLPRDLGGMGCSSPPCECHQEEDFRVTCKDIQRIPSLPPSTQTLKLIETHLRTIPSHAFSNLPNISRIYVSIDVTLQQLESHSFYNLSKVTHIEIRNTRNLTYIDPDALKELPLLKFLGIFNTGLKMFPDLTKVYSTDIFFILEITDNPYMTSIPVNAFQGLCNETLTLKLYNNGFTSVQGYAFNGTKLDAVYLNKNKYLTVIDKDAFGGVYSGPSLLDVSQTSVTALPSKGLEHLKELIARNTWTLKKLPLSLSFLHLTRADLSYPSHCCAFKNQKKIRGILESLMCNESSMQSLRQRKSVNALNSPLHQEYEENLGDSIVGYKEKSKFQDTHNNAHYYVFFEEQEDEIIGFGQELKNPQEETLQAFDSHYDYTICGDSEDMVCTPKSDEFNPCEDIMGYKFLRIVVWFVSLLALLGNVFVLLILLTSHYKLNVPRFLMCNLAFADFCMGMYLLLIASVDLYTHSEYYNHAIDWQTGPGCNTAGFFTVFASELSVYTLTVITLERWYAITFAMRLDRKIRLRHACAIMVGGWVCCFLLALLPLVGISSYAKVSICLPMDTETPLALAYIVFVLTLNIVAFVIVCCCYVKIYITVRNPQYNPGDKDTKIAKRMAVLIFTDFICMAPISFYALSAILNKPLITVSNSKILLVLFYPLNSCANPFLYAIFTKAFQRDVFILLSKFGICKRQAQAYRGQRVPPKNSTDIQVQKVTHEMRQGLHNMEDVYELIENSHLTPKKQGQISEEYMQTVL
Progesterone receptor (Homo sapiens), sequence (P06401 whole entry, looked up): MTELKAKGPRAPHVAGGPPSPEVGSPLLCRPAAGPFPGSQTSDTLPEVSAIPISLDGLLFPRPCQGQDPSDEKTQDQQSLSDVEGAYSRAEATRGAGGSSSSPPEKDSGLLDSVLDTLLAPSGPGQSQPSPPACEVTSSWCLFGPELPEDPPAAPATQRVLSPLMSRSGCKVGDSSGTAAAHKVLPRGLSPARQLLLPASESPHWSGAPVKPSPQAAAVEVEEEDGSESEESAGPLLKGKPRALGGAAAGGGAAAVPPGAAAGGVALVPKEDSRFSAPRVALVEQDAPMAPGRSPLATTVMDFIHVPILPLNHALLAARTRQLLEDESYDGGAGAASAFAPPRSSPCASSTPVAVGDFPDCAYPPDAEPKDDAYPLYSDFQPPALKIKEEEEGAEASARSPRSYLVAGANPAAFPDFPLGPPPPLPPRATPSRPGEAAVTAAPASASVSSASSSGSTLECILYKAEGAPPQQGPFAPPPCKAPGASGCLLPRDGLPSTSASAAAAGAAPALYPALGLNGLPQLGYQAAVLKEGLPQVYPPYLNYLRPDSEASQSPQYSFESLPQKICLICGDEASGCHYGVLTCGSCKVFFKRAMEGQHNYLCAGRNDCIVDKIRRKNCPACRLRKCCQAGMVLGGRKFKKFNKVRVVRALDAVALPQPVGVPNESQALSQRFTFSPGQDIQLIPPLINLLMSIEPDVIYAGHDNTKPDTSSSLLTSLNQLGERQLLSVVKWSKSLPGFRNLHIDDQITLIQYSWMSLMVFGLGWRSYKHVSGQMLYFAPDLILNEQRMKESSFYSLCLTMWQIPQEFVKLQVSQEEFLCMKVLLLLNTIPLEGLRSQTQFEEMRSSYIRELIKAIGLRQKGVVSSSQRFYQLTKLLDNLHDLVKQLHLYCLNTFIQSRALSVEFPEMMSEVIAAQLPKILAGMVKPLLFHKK
Thyrotropin-releasing hormone receptor (Homo sapiens), sequence (P34981 whole entry, looked up): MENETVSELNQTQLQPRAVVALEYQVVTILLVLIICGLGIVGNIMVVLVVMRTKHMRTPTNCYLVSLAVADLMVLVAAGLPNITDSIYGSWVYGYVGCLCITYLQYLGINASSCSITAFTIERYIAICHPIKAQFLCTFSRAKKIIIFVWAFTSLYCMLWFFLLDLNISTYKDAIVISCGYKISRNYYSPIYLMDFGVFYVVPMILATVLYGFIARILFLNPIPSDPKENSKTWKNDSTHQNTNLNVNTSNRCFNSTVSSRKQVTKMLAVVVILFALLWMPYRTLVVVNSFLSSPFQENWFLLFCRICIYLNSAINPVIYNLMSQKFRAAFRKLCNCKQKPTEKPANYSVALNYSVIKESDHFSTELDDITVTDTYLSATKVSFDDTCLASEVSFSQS

Consider `O=C(NC(=O)c1c(F)cccc1F)Nc1cc(Cl)c(F)c(Cl)c1F`, for which the result in experiment [1] and in experiment [7] was inactive. Besides, the Potency result in experiment [2], in experiment [3], in [4], in experiment [5], in [6] and in experiment [8] was “inactive” throughout.
Take `CCOP(=S)(OCC)Oc1ccc(Cl)cc1Cl`: the outcome in [1] and in experiment [9] was inactive. The Potency result in experiment [4], in [5], in experiment [6] and in [8] was “inactive” in each case.
In the case of `O=C(Cl)CCl`, the call in experiment [1] and in [9] was inactive. Besides, the Potency result in experiment [2], in experiment [3], in [4], in experiment [5] and in experiment [8] was “inactive” throughout.
As to `NC(=O)CS(=O)C(c1ccccc1)c1ccccc1` (stereo not drawn), the compound was classed as inactive in experiment [1], in [9] and in experiment [7]. The Potency result in [2], in [3], in experiment [4], in experiment [5] and in [8] was “inactive” in each case.
On to `CNC(=O)O/N=C(/CSC)C(C)(C)C`, for which the result in experiment [1], in experiment [9] and in [7] was inactive. Moreover, the Potency result in [4], in experiment [5], in [6] and in experiment [8] was “inactive” in each case.
For `N=C(N)[Se]`, the compound was called inactive in experiment [1], in experiment [9] and in [7]. The Potency result in [3], in experiment [4], in experiment [5] and in [6] was “inactive” throughout.
Consider `Cc1ccc(-c2nc3ccc(C)cn3c2CC(=O)N(C)C)cc1`, for which the call in [1], in experiment [9] and in experiment [7] was inactive. Moreover, the Potency entry in experiment [2], in experiment [3], in experiment [4], in [5], in experiment [6] and in [8] was “inactive” throughout.
With `COC1=CC(=O)O[C@@H](/C=C/c2ccccc2)C1`, the outcome in experiment [1] and in [9] was inactive. In addition, the Potency result in [2], in [4], in experiment [5] and in experiment [6] was “inactive” each time.
For the compound `CCC(C)(C#N)N=NC(C)(C#N)CC` (stereo not drawn), the compound was classed as inactive in [1], in experiment [9] and in experiment [7]. Further, the Potency result in [2], in experiment [3], in [4], in [5], in experiment [6] and in experiment [8] was “inactive” each time.
Regarding `N#CN`, the Potency result in experiment [10], in [2], in experiment [3], in [4] and in [5] was “inactive” in each case.
For the compound `N#CN=C1SCCN1Cc1ccc(Cl)nc1`, the call in [1] and in experiment [7] was inactive. Also, the Potency result in [2], in [3], in experiment [6] and in [8] was “inactive” in each case.
With `C=CC(=O)OCCN(C)C`, the Potency entry in [10], in experiment [2], in experiment [3], in [4], in experiment [5] and in experiment [6] was “inactive” each time. The compound was classed as inactive in experiment [9] and in experiment [7].
Regarding `C[C@H](N)C(=O)c1ccccc1`, the compound was called inactive in experiment [1] and in [7]. Besides, the Potency result in experiment [2], in [3], in experiment [4], in experiment [5] and in experiment [8] was “inactive” throughout.
On to `C[C@@H](N)[C@@H](O)c1ccccc1`, for which the result in experiment [1], in experiment [9] and in experiment [7] was inactive. Further, the Potency result in experiment [2], in [3] and in experiment [6] was “inactive” throughout.
As for `O=C1CCCCC1Cl` (stereo not drawn), the Potency entry in [10], in [2], in experiment [3], in experiment [4], in experiment [5] and in [6] was “inactive” in each case. Also, the call in experiment [9] and in [7] was inactive.
Turning to `COP(=O)(OC)O/C(C)=C/C(=O)N(C)C`, the result in experiment [1] and in [7] was inactive. Further, the Potency result in experiment [3], in experiment [6] and in experiment [8] was “inactive” throughout.
As to `COC[C@@H](NC(C)=O)C(=O)NCc1ccccc1`, the compound was classed as inactive in experiment [1], in experiment [9] and in experiment [7]. In addition, the Potency result in experiment [2], in experiment [3] and in experiment [6] was “inactive” each time.
`CN(C)CCN(C)C`: the call in experiment [1] and in [9] was inactive. Besides, in experiment [2], the Potency is 27.2 µM (active). Moreover, the Potency entry in experiment [3], in [4], in experiment [6] and in experiment [8] was “inactive” in each case.
In the case of `CCN(CCO)CCn1c(Cc2ccccc2)nc2c1c(=O)n(C)c(=O)n2C`, the Potency result in experiment [10], in [2], in experiment [3], in experiment [4], in [5] and in experiment [6] was “inactive” throughout. Also, the Potency result in [8] is “inactive”. The call in experiment [9] and in experiment [7] was inactive.
Regarding `CCNP(=S)(OC)O/C(C)=C/C(=O)OC(C)C` (stereo not drawn), the Potency entry in experiment [10], in [2], in experiment [4], in experiment [5] and in [6] was “inactive” throughout. Further, the result in experiment [7] was inactive.
`OCC(Cl)CCl` (stereo not drawn): the Potency entry in experiment [10], in [2], in experiment [4], in experiment [5], in [6] and in experiment [8] was “inactive” throughout. Besides, the compound was classed as inactive in experiment [9] and in experiment [7].
Consider `CC(C)(C)c1cc(O)ccc1O`, for which the Potency result in [10], in experiment [2], in [3] and in experiment [6] was “inactive” each time. Further, the call in experiment [7] was inactive.
On to `CC[C@@H](CO)NC(=O)[C@@H]1C=C2c3cccc4c3c(cn4C)C[C@H]2N(C)C1`, for which the Potency entry in experiment [10], in experiment [2], in experiment [3], in [4], in experiment [5] and in experiment [8] was “inactive” in each case. Besides, in experiment [9], the outcome was inactive.
For `COc1cc(CC(C)N)cc(OC)c1OC` (stereo not drawn), the Potency result in [10], in experiment [2], in [3], in experiment [5], in experiment [6] and in [8] was “inactive” in each case. Further, the compound was called inactive in [9] and in [7].
Turning to `CCOc1cc(OP(=S)(OC)OC)nc(CC)n1`, the Potency result in [10], in experiment [2], in experiment [3], in experiment [5] and in [6] was “inactive” each time. Further, the compound was classed as inactive in [9] and in experiment [7].
On to `CC(=NC#N)N(C)Cc1ccc(Cl)nc1`, for which the Potency result in experiment [10], in experiment [2], in [3], in experiment [4], in experiment [5] and in experiment [6] was “inactive” each time. In addition, in [8], the Potency entry is “inactive”. For the same compound, the call in experiment [9] was inactive.
In the case of `O=C(Cl)C(Cl)Cl`, the Potency result in [10], in [2], in experiment [3], in experiment [4], in experiment [5] and in experiment [8] was “inactive” in each case. Further, the call in [9] and in experiment [7] was inactive.
Consider `CCCCCCCCSC(=O)Oc1cc(Cl)nnc1-c1ccccc1`, for which the Potency entry in experiment [10], in [2], in [4], in [5], in experiment [6] and in experiment [8] was “inactive” each time. The compound was classed as inactive in experiment [9] and in experiment [7].
On to `CCCC(C)C1(CC)C(=O)N=C(S)NC1=O` (stereo not drawn), for which the Potency result in [10], in experiment [2], in experiment [3], in [4], in experiment [5] and in experiment [6] was “inactive” in each case. Further, in experiment [8], the Potency entry was “inactive”. In [9], the call was inactive.
In the case of `CC(C)(C1CCC(O)CC1)C1CCC(O)CC1` (stereo not drawn), the Potency result in [10], in experiment [2], in [5] and in [6] was “inactive” throughout. In addition, the Potency in experiment [3] is 27.3 µM (active). Besides, in experiment [9], the compound was classed as inactive.
In the case of `CCN(CC)C1CCCCC1`, the Potency entry in experiment [10], in [2], in experiment [3], in experiment [6] and in experiment [8] was “inactive” in each case. Also, the outcome in [9] and in [7] was inactive.
Regarding `C[C@H](CN1CCOCC1)C(C(=O)N1CCCC1)(c1ccccc1)c1ccccc1`, the Potency entry in [10], in [2], in [4], in [5] and in [8] was “inactive” each time. In experiment [9], the call was inactive.
`BrCC1CO1` (stereo not drawn): the Potency entry in experiment [10], in experiment [2], in experiment [3], in experiment [6] and in experiment [8] was “inactive” in each case. Moreover, the call in experiment [9] and in experiment [7] was inactive.
